Peg3 promoter = Peg3 promoter activity inhibition; HeLa PEG-Prom luciferase reporter, luminescence, overnight; inhibition, % at 20 µM; actives 1.7% (n = 360,000); AID 588405;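 active = inhibition of at least 50% at 20 µM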
TROY NFkB inh = TROY signaling inhibition; Q293 LMP1-TROYcd NF-kB luciferase reporter, 4 h; inhibition, % at 10 µM; actives 0.98% (n = 360,000);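 active = compounds whose plate-normalised and pattern-corrected inhibition of the luciferase reporter signal at the single screening dose is 50% or more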
Shn3 3UTR inh = Schnurri-3 reporter inhibition in Clone20 osteoblasts. Clone20 osteoblast Shn3 3'UTR firefly luciferase, 24 h. actives 0.52% (n = 360,000). inhibition, % at 12.5 µM;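 active = mean inhibition of at least 75% with every replicate also reaching 75%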
TWEAK-Fn14 inh = inhibitors of TWEAK-Fn14 interaction signaling | AID 1159606 | actives 2% (n = 360,000) | inhibition, % at 10 µM | TWEAK-stimulated Fn14 reporter cells, luciferase luminescence, 8 h; in the data active = inhibition above about 50%
LMP1 NFkB inh = Epstein-Barr LMP1 NF-kappaB reporter inhibition; AID 504558; actives 0.69% (n = 350,000); LMP1-induced NF-kappaB luciferase reporter cells, luminescence; inhibition, % at 12.5 µM; in the data active = inhibition above about 41%
TRPM1 prom inh = MITF TRPM1 promoter inhibition in SK-MEL-5 cells; AID 488899; SK-MEL-5 TRPM1 promoter luciferase, 24 h; inhibition, % at 12.5 µM; actives 0.83% (n = 330,000);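 active = mean inhibition across replicates of 60% or more, whatever share of single replicates reaches that level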
Each line names hits and unclear results; the compound was inactive in the other large screens. In the library only some 4.1% were active in any assay of this set; here they are far more common.

Cc1cccc(NC(=O)C(c2cccc([N+](=O)[O-])c2)N2CCCCC2)c1 (stereo unspecified)	none
Cc1ccc(S(=O)(=O)/N=C2\C=C(Nc3ccc(O)cc3)C(=O)c3ccccc32)cc1	Peg3 promoter 105, Shn3 3UTR inh 97, TWEAK-Fn14 inh 101, LMP1 NFkB inh 88, TRPM1 prom inh 99
CCOC(=O)c1c(C)n(C)c2ccc(OC)c(NC(=O)CN3CCSCC3)c12	Peg3 promoter 76.6
COc1cccc(N=c2oc3ccccc3cc2-c2nc3ccccc3[nH]2)c1	TWEAK-Fn14 inh 74.6
O=C1NC[C@H](c2ccccc2)OC(=O)[C@H](Cc2ccc(F)cc2)CC/C=C/C[C@H]1CC(=O)N(CCO)Cc1ccccc1	Peg3 promoter 58.6
COc1ccc(O)c(/C=N/NC(=O)c2ccc(CSc3nc(C)cc(C)n3)cc2)c1	Shn3 3UTR inh 88.0 (no result: TRPM1 prom inh)
CCN(C(=O)COC(=O)/C=C/c1cccc(Br)c1)C1CCS(=O)(=O)C1 (stereo unspecified)	none
CC(=O)c1cccc(-c2ccnc3c2CC(C(=O)Nc2ccc(Cl)c(C(F)(F)F)c2)O3)c1 (stereo unspecified)	none (no result: LMP1 NFkB inh, TRPM1 prom inh)
CC(C)(C)c1cc(C(=O)Nc2ccc(F)cc2)n(Cc2ccc(F)cc2)n1	TROY NFkB inh 62.9
Cc1nn(-c2ccccc2)c2[nH]c(=O)c(CNc3ccc4c(c3)OCCO4)cc12	TROY NFkB inh 66, TWEAK-Fn14 inh 58
CCn1c(=S)[nH]c2c(=O)n(C)c(=O)n(C)c21	none
COc1cc2[nH]c(=O)n(CCCCCC(=O)N3CC=C(c4ccccc4)CC3)c(=O)c2cc1OC	Peg3 promoter 70, TWEAK-Fn14 inh 59
CCN(CCNCC(O)COc1ccccc1C(C)C)c1cccc(C)c1 (stereo unspecified)	Peg3 promoter 93
CCOC(=O)n1cnc2nc(N)nc(SC)c21	none
CC(C)N=C(N)N=C(N)Nc1ccc(Cl)cc1	Shn3 3UTR inh 91
Cc1c(C(=O)NC2=NCCS2)oc2ccccc12	TWEAK-Fn14 inh 57.2
Cc1[nH]c(=O)c(C#N)cc1-c1csc(-c2ccccc2)n1	Peg3 promoter 60
COc1ccc(NC(=O)c2n[nH]c(=O)c3ccccc23)cc1S(=O)(=O)N1CCCCC1	none
CC1Sc2ccc(S(=O)(=O)N3CCC(C(=O)Nc4ccc(Cl)cc4)CC3)cc2NC1=O (stereo unspecified)	Shn3 3UTR inh 89
CC(C)C[C@@H](CN1CCC[C@@H]1CN1C(=S)NC[C@@H]1Cc1ccccc1)N1C[C@H](Cc2ccc(O)cc2)N(CC2CCCCC2)C1=S	none (no result: LMP1 NFkB inh, TRPM1 prom inh)
COc1ccc(CN2C[C@@H](CO)O[C@@H](n3cnc4c(NCc5cc(OC)c(OC)c(OC)c5)ncnc43)C2)cc1	none (no result: LMP1 NFkB inh, TRPM1 prom inh)
Cc1ccc(-c2nc(C(=O)NCCCN(C)C)cc3c2[nH]c2ccccc23)cc1	Peg3 promoter 90.8, TRPM1 prom inh 75.7
C=CS(=O)(=O)N(Cc1ccccc1Br)[C@H](CO)CC(C)C	Peg3 promoter 56
Cc1ccc(S(=O)(=O)/N=C2\C=C(Nc3cccc(C(=O)O)c3)C(=O)c3ccccc32)cc1	TWEAK-Fn14 inh 94
c1ccc(-n2ncc3c(N4CCCCC4)ncnc32)cc1	TROY NFkB inh 71, TWEAK-Fn14 inh 95, LMP1 NFkB inh 41
CCN(CC)S(=O)(=O)c1ccc(SCC(=O)c2c(N)n(C3CC3)c(=O)[nH]c2=O)nc1	none (no result: TRPM1 prom inh)
CC(C)(C)S(=O)(=O)c1cnc(N2CCCC2)nc1N	none
O=C(NCc1ccc2c(c1)OCO2)c1[nH]c(C(F)(F)F)nc1-c1ccccc1	none (no result: LMP1 NFkB inh, TRPM1 prom inh)
O=C1NC[C@@H](CCCCN2C[C@H](Cc3ccccc3)N(CCc3ccc(O)cc3)C(=O)C2=O)N(CCc2ccccc2)C1=O	none (no result: Peg3 promoter, Shn3 3UTR inh, LMP1 NFkB inh, TRPM1 prom inh)
CCN1CCN(c2ncnc3c2sc(=S)n3-c2ccccc2)CC1	none
CS(=O)(=O)c1ccc(C(=O)OCC(=O)NC(=O)C2COc3ccccc3O2)cc1[N+](=O)[O-] (stereo unspecified)	TWEAK-Fn14 inh 55
COc1cccc(-n2nnnc2S(C)(=O)=O)c1	Peg3 promoter 103.2, Shn3 3UTR inh 96.5, LMP1 NFkB inh 89.5, TRPM1 prom inh 78.4
COc1ccc(CNC(=O)COC(=O)c2ccccn2)cc1	none
COc1cc(OC)c(S(=O)(=O)N2CCCCC2)cc1S(=O)(=O)N1CCCCC1	TWEAK-Fn14 inh 83 (no result: TROY NFkB inh)
COc1ccc(S(N)(=O)=O)cc1C(=O)OCC1CCCCC1	none
CCCCN(C(=O)Cc1ccc2c(c1)OCCO2)c1c(N)n(CC(C)C)c(=O)[nH]c1=O	none
COc1cc(/C=C(/C#N)C(=O)Nc2ccc(C)cc2)ccc1Oc1nc(Cl)ncc1F	Peg3 promoter 51
COc1ccc(NC(=O)C2CCN(S(=O)(=O)c3ccc4c(c3)NC(=O)C(C)S4)CC2)cc1 (stereo unspecified)	none
CCOC(=O)C1CCCN(c2ncnc3c2cnn3-c2cccc(C)c2)C1 (stereo unspecified)	none
CC1CN(CCCCSc2ccc(Cl)cc2)CC(C)O1 (stereo unspecified)	TWEAK-Fn14 inh 90
FC(F)(F)c1nc2ccccc2n2c(-c3ccc(Cl)cc3Cl)nnc12	none
O=C(c1ccccc1)N(CCCl)C(=O)N(CCCl)C(=O)c1ccccc1	none (no result: TRPM1 prom inh)
O=C1c2ccccc2C(=O)c2c1oc(C(F)(F)F)c2C(=O)c1ccccc1	Peg3 promoter 94, TROY NFkB inh 55, Shn3 3UTR inh 91, TWEAK-Fn14 inh 74, LMP1 NFkB inh 68, TRPM1 prom inh 103
Cc1ccc(C(CC(=O)N2CCNCC2)c2ccccc2)c(O)c1C (stereo unspecified)	none
CCN(CC)C(=O)C1=C(C)N(Cc2ccccc2)C(=O)C(CC(=O)NCCCCc2ccccc2)C1 (stereo unspecified)	none (no result: TRPM1 prom inh)
CCOc1ccc(S(=O)(=O)N2CCCCC2)cc1NC(=O)Cc1ccccc1	TROY NFkB inh 51
CC1(C)CC[C@]2(C(=O)n3ccnc3)CC[C@]3(C)[C@H](C(=O)C=C4[C@@]5(C)C=C(C#N)C(=O)C(C)(C)[C@@H]5CC[C@]43C)[C@@H]2C1	Peg3 promoter 105.8, TROY NFkB inh 74.5, Shn3 3UTR inh 94.2, TWEAK-Fn14 inh 105.7, LMP1 NFkB inh 89.6, TRPM1 prom inh 94.3
COc1ccc(Cc2nnc(SCc3ccc([N+](=O)[O-])cc3)o2)cc1	TWEAK-Fn14 inh 65
O=C(c1ccco1)N1CCN(C(=S)Nc2ccccc2Cl)CC1	none
NC(N)=N/N=C/c1ccccc1	none
COc1ccc(C=C2OC(=O)C(C(C)=O)=C2O)cc1	LMP1 NFkB inh 51 (no result: TRPM1 prom inh)
CC(C)C(N)c1csc(Nc2cc(Oc3ccccc3)ncn2)n1 (stereo unspecified)	none (no result: LMP1 NFkB inh, TRPM1 prom inh)
CCOC(=O)C(C(=O)OCC)C(C(=O)OCC)N1CCOCC1 (stereo unspecified)	Peg3 promoter 106.0, TRPM1 prom inh 96.0
CC(C)(CNC(=S)NCCc1ccccc1)CNC(=S)NCCc1ccccc1	TWEAK-Fn14 inh 56
CCc1ccc(OCc2cnc(Cl)s2)cc1	none
Cc1cccc(CNC(=O)c2sc(=O)n(Cc3ccc(S(C)(=O)=O)cc3)c2C)c1	none (no result: LMP1 NFkB inh, TRPM1 prom inh)
COc1cc2nc(Nc3ccc(C)c(Cl)c3)nc(N)c2cc1OC	Peg3 promoter 113.9, TWEAK-Fn14 inh 101.8, TRPM1 prom inh 69.8
